Test results published in PubChem BioAssay (NCATS).
Inconclusive results are not listed. Active and inactive are the calls of the source. Calls come from the whole dose curve; as a rule, active = well fitted curve in either direction with a large enough effect (not every such curve was filed as active); inconclusive = small, poorly fitted or top-dose-only effect, or another doubt; inactive = flat fitted curve, though single readings scatter.

Experiment: NFAT Signaling Pathway (AID 444);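 note: carbachol stimulus at about its EC50 of 1 µM final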
Details: Jurkat NFAT-bla M1, carbachol, beta-lactamase ratio, 5 h; at 7.69 µM (top of the series) unless noted
Summary of the method: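 Read-out: CCF4 FRET ratio (460 nm/530 nm) after 1 h RT dye loading, used for %activity and AC50 from titration series. Cells: Jurkat NFAT-β-lactamase/M1 line, treated with compound plus 1 uM carbachol for 5 h, 37 °C.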
% is set by controls: 0 for no effect and ±100 for the full control effect.

Activity change, negative = inhibition, inactive:
COc1ccccc1-c1nc(NCc2cccs2)c2ccccc2n1 -14.6%, CCNc1ncc2nc(-c3cccs3)c(=O)n(C[C@H]3CCCO3)c2n1 18.7%, COc1ccccc1-c1nccc(NCc2cccnc2)n1 1.48%, CCNc1ncc2nc(C)c(=O)n(CCOC)c2n1 13.7%, c1ccc(CNc2nc(-c3ccoc3)nc3ccccc23)cc1 -7.24%, c1csc(CNc2nc(-c3ccoc3)nc3ccccc23)c1 -8.44%, N#Cc1cccc(-c2nc(NCc3cccs3)c3ccccc3n2)c1 -16.7%, CN(Cc1ccco1)c1ncncc1-c1cccnc1 -11.4%, Cc1noc(C)c1-c1nc(N(C)C)c2ccccc2n1 3.94%, Cc1cnc(CNc2cc(-c3c(C)noc3C)ncn2)cn1 7.12%, N#Cc1cccc(-c2cncnc2NCCc2cnc[nH]2)c1 4.36%, O=c1c(-c2cccs2)nc2cncnc2n1-c1ccccc1 -9.03%, COc1ccc(-c2nc3cnc(N4CCOCC4)nc3n(Cc3cccs3)c2=O)cc1 -2.31%, COc1ccc2[nH]cc(CCNc3cc(-c4c(C)noc4C)ncn3)c2c1 0.421%, CS(=O)(=O)Nc1cccc(-c2cc(NCc3ccccc3)ncn2)c1 8.48%, CCNc1ncc2nc(-c3cccs3)c(=O)n(-c3ccccc3)c2n1 -3.13%, COc1ccc(CNc2ncncc2-c2ccc(N(C)C)cc2)c(OC)c1 1.33%
